# Source: PubChem
# An excerpt weighted towards active compounds, which were near 3.2% of everything screened.
# CHT PAM = allosterically activates the human high affinity choline transporter; AID 488977; CHT-expressing cells, membrane potential dye, choline EC20; stronger effect = higher value; LV-AA mutant CHT in HEK293 cells; B-score at 10 µM; actives 0.49% (n = 310,000); Q9GZV3;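 active = initial fluorescence not abnormally high and integrated response B-score, plate-corrected, over 3 SD above library mean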
# Rce1 inhib = blocks yeast Ras-converting enzyme; calls only; actives 0.27% (n = 290,000); yeast membranes, quenched prenylated peptide cleavage fluorescence; Q03530;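 active = fall in fluorescence gain of 50% or more versus controls, with final raw signal at or below 3038400; inconclusive = same 50% fall but final raw signal above 3038400; inactive = fall in fluorescence gain under 50%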;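 also: plate controls were neutral control wells for no effect and wells lacking membranes for full effect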
# ANO1 activ = activators or potentiators of mouse TMEM16A chloride channel; Q8BHY3; HEK293 TMEM16A/YFP-H148Q/I152L, iodide quench fluorescence; stronger effect = lower value; B-score at 10 µM; actives 0.3% (n = 340,000); AID 623877;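 active = fluorescence-ratio B-score plate-corrected deviation score at least 3 library SD below zero, with starting fluorescence score within 5 deviations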;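 also: channel opened by trigger with iodide after compound preincubation; score built on the fluorescence ratio of max minus min over baseline; more negative score means more quench and so TMEM16A activation or potentiation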
# TMEM16A inh = inhibitors of mouse TMEM16A calcium-activated chloride channel. Q8BHY3. HEK293 TMEM16A/YFP iodide influx fluorescence, ionomycin. normalized B-score (activity score, 25-100; higher = stronger inhibition) at 10 µM. actives 1.2% (n = 310,000). AID 588511;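 active = ratio plate-corrected score three or more library SD toward inhibition, starting fluorescence score within five deviations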;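 also: score derived from kinetic fluorescence span divided by baseline fluorescence per well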
# CHT inh = human CHT choline transport inhibition | CHT-expressing cells, membrane potential dye, choline response; stronger effect = lower value | B-score at 10 µM | actives 0.86% (n = 310,000);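 active = B-score over 3 SD under the library average, and starting fluorescence ratio not unusually high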;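 also: choline stimulus applied at its EC90 after an EC20 pre-addition; B-score computed on integrated fluorescence ratio after choline addition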
# Kir21 inh = inhibitors of mouse Kir2.1 inward-rectifier potassium channel | P35561 | HEK293-Kir2.1, FluxOR thallium flux fluorescence; stronger effect = lower value | B-score at 10 µM | actives 0.85% (n = 310,000) | AID 1672;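 active = fluorescence ratio B-score at or below minus 3 SD of library scores, with starting-brightness B-score within 2 SD, cut at about -4.2 in these data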;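 also: channel flux triggered by added potassium and thallium sulfate stimulus; B-score of peak minus minimum fluorescence over baseline after thallium stimulus; more negative B-score means stronger Kir2.1 block with less thallium influx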
# Target sequence (P35561 whole entry, looked up): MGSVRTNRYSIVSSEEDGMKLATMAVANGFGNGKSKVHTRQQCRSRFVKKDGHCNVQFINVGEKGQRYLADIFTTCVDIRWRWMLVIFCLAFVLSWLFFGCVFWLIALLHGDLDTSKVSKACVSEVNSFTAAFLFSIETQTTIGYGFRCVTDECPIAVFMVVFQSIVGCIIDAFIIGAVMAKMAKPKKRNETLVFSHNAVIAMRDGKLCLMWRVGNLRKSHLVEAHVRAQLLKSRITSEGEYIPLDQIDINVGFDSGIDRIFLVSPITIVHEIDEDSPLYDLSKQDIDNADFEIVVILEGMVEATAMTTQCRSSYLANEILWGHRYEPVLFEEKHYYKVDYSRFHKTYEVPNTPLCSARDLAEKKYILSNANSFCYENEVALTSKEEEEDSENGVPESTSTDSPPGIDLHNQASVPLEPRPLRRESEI
# CHT act confirm = human CHT activation, confirmatory screen; shares compounds with CHT PAM; activation, % at 10 µM; CHT-expressing cells, membrane potential dye fluorescence (FDSS); % of choline EC20–EC90 response window; HEK293 expressing CHT LV-AA mutant; choline added at its EC20; actives 91% (n = 2,500); AID 504833;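 active = primary screen active, with duplicate mean activation above negative control mean plus 3 SD, cut at about 11% in these data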
# HEK293 MP dye = counter-screen for CHT activators: effect in parental HEK293 cells; shares compounds with CHT PAM; membrane potential dye fluorescence (FDSS); measured after EC20 choline addition; ratio readout change at 10 µM, hits read low; actives 62% (n = 2,500);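 active = duplicate-averaged ratio beyond 3 SD from buffer wells, up or down, though filed actives are nearly all decreases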
# * = called active by the depositor; i = inactive; ? = inconclusive; · = not tested or not shown; ! = not active in a repeat.
SMILES,CHT PAM,Rce1 inhib,ANO1 activ,TMEM16A inh,CHT inh,Kir21 inh,CHT act confirm,HEK293 MP dye
N#C/C(=C\c1cccnc1)C(=O)Nc1cccc(Cl)c1,i,i,i,i,i,-2.5,·,·
CCn1cc(S(=O)(=O)c2ccc(C)cc2)c(=O)c2cc(F)c(N3CCN(C)CC3)cc21,i,i,i,i,i,0.29,49*,-49*
Cc1cccc2c(=O)cc(C)n(CC(N)=O)c12,11*,i,i,i,i,0.38,68*,-78*
CN(CC(=O)Nc1ccccc1Cl)C(=O)COC(=O)C1=COCCO1,i,i,i,i,i,-0.63,·,·
COc1ccccc1Oc1ccc2c(c1)C(=O)N(c1ccccc1)C2=O,i,i,i,i,i,3,·,·
Cc1ccc(CN2CCNC(=O)C2CC(=O)NC2CCCCCC2)cc1 (configuration not stated),i,i,i,i,i,-0.95,·,·
Cc1ccc(S(=O)(=O)N2CCN(Cc3cc(=O)n4ccccc4n3)CC2)c(C)c1,·,·,i,·,·,·,·,·
N#CC1=C(Nc2ccccc2)SC=C(c2ccc(Cl)c(Cl)c2)N=C1N1CCOCC1,i,i,i,i,i,0.36,40*,i
Cc1ccc2ccc[n+](Cc3ccccc3)c2c1,7.9*,i,i,i,i,-0.62,90*,-81*
Cc1cc(N2CCN(C)CC2)n2cc(-c3ccc(F)cc3)nc2n1,6.9*,i,i,i,i,-0.1,39*,-64*
Cc1nc2ccc(NS(=O)(=O)c3ccc(C)c(C)c3)cc2s1,i,i,i,i,i,-0.02,·,·
O=C1CCC(C(=O)N(Cc2cccs2)C2(C(=O)NC3CCCCC3)CCCCC2)N1 (configuration not stated),7*,i,i,i,i,0.77,31*,i
COc1cc(C(=O)Nc2ccc3c(c2)ncn3C)cc(OC)c1OC,i,i,i,i,i,1.8,·,·
CCn1cc(C2=NCCO2)c2ccccc21,9.4*,i,i,i,i,-0.66,43*,-44*
O=C(COc1ccc(/C=N/NC(=O)c2ccncc2)cc1)Nc1ccc([N+](=O)[O-])cc1,i,i,i,i,i,-1.1,·,·
Cc1cc(NCCCN2CCOCC2)n2c(nc3ccccc32)c1C#N,6.3*,i,i,i,i,-0.11,55*,-91*
CNC(=O)Cn1c(C)cc(=O)c2cccc(OC)c21,13*,i,i,i,i,2.5,64*,-89*
CCOC(=O)C1=C(C)OC(N)=C(C#N)C1c1cc(OC)c2c(c1)OCO2 (configuration not stated),i,i,i,i,i,-1.4,·,·
CSc1cccc(NC(=O)C2CCN(S(=O)(=O)c3cnc[nH]3)CC2)c1,i,i,i,i,i,1.1,·,·
COc1cc2nc(N3CCN(C(=O)C4CCCO4)CC3)nc(N)c2cc1OC (configuration not stated),8.3*!,?,i,i,i,·,43*,-28*
CCCn1nnc(NC(=S)NC(=O)c2ccccc2OC)n1,·,·,i,·,·,·,·,·
COc1ccc(C(CNCC(O)COc2c(C)ccc(C)c2C)N(C)C)cc1 (configuration not stated),i,i,i,i,i,-2.9,·,·
O=C1N(Cc2cccc(Cl)c2)C[C@@H]2C[C@@H](c3cccn3-c3ccccn3)N3CCC[C@@]123,7.1*,i,i,i,i,-3.4,53*,i
O=C(CN1CCN(Cc2ccc(F)cc2Cl)C1=O)NCCc1ccccc1,i,i,i,i,i,-1.8,·,·
CSc1ccccc1C(=O)C1CCCN(S(=O)(=O)c2c(C)noc2C)C1 (configuration not stated),i,i,i,i,i,-0.86,·,·
SMILES,CHT PAM,Rce1 inhib,ANO1 activ,TMEM16A inh,CHT inh,Kir21 inh,CHT act confirm,HEK293 MP dye
Cn1c(=O)c2c(nc(N3CCOCC3)n2CCCNC2=NCCC2)n(C)c1=O,8.8*,i,i,i,i,2.1,54*,-56*
O=c1c2cc([N+](=O)[O-])cc([N+](=O)[O-])c2[nH]n1-c1ccccc1,i,i,i,i,i,0.85,·,·
CCOC(=O)c1c(NC(=O)c2ccco2)n(C2CCCCC2)c2nc3ccccc3nc12,7.3*,i,i,i,i,-1.2,42*,i
CCCCN(C)C(=O)Cc1c(OC)ccc2cc(Br)ccc12,6.7*,i,i,i,i,-1.8,9,i
CCOC(=O)c1ccc(NC(=O)Nc2ccon2)cc1,i,i,i,i,i,-0.01,30*,i
Cn1cc(CN(CCO)Cc2cccs2)c(-c2ccccc2F)n1,i,i,i,i,i,-0.64,·,·
CSc1nnnn1-c1c(C)cccc1C,i,i,i,i,i,-0.32,·,·
CCOC(=O)C1CCN(c2cc(C)nc3ccc(OC)cc23)CC1,7.8*,i,i,i,i,0.27,42*,-72*
O=C(Nc1ccc(S(=O)(=O)Nc2nccs2)cc1)c1nn(-c2ccc(F)cc2)ccc1=O,6.3*,i,i,i,i,-0.66,37*,-36*
COc1ccc(N2CCN(c3oc(Cc4ccccc4)nc3C#N)CC2)cc1,i,i,i,i,i,-1,·,·
COc1ccc(CCNC(=O)CN2CCCc3ccccc32)cc1OC,i,i,i,i,i,-1.6,·,·
Cc1cc2oc(C(=O)Nc3ccc(S(=O)(=O)Nc4onc(C)c4C)cc3)cc(=O)c2cc1Cl,i,·,i,i,i,-0.72,37*,-35*
O=C(Nc1ccc2ccccc2c1)C(c1ccccc1)C1CCCC1 (configuration not stated),i,i,i,i,i,-0.3,24*,i
